# Laboratory results published in the OligoGym collection.
# Target: TAAR8
# Experiment: pooled miR-30 sensor sort-seq; sequence = guide strand
# Conditions: shRNA
# Also: reference of the scale not given here.
row,Sequence,sensor-assay potency score (higher = more potent)
1,AAATCTATCAACACCCAGCCTT,-0.587
2,TTATAGCTTGTTGTTTAGCTAT,-0.98
3,TAATGGTTGATGAACTAGCCTT,-0.64
4,TAATAAGCACTCCAACAGCAAA,-1.57
5,TCAGTAACCACAATGTACCTGT,0.327
6,TTAGCTATAAGAAAAATCTTAC,-0.74
7,TTTAGCTATAAGAAAAATCTTA,-0.583

# Target: TAC4
# Experiment: as above
# Conditions: shRNA
row,Sequence,sensor-assay potency score (higher = more potent)
1,TGCTTTTTTTCTCCTTGGCTGG,-1.36
2,TGAACAGGCTTCTCTTGCCCAG,-1.26
3,TCATCCTCTCTGCCTTCTGTGA,-1.57
4,TCTGCCTTCTGTGAACAGGCTT,-0.554
5,TTCCTCTCCACCATCACCTGCC,0.531
6,TGCAGCTGGAGCTGAATGCTGG,-1.1
7,TCTGTGAACAGGCTTCTCTTGC,-0.505
8,TCTCTGCCTTTTTTTCTCCTTG,-0.948
9,TTCTGTGAACAGGCTTCTCTTG,-0.693
10,TGCTTCAGTGCTGAGTGTCTGT,-0.405
11,TATGCTTTTTTTCTCCTTGGCT,-0.257
12,TTTTTTTCTCCTTGGCTGGATC,-1.14
